# Test results: PubChem BioAssay (EPA / NIEHS)
# Activity calls are given as the source filed them. How the source made its calls: active means hit-call score of the fitted dose curve at least 0.9, where 1 is the maximum; inactive means score below 0.9.
# Assay: CCTE_Shafer_MEA_dev_correlation_coefficient_mean: CCTE's Neural Network Formation Assay for Mean Correlation Coefficient, Shafer Lab (AID 2284093);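 on AC50: well mean pairwise spike train correlation integrated as AUC over recording days 5 to 12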
# Procedure: CCTE_Shafer_MEA_dev assay is conducted using Axion Biosystems 48 well microelectrode array (MEA) plates and Maestro recording system. Each well of the MEA plate contains a grid of 16 microelectrodes embedded in the culture surface. Electrically active cells, such as neurons, can be cultured over the electrodes, and electrical activity in these cells can be recorded extracellularly. The spontaneous firing of neurons is captured from each electrode on a microsecond timescale providing both temporally and spatially precise data. […] The CCTE_Shafer_MEA_dev assay uses primary cultures of rat cortical neurons. Recordings are made on days post-plating 5, 7, 9 and 12. As these cultures mature over time, neural networks develop functional activity and form cohesive networks in which electrical activity can be highly coordinated. CCTE_Shafer_MEA_dev_correlation_coefficient_mean is 1 of 19 assay components of the CCTE_Shafer_MEA_dev assay. It measures the correlation coefficent of spikes (action potential firings) between every pair of electrodes in a well during a recording in a microelectrode array (MEA) using Axion Biosystems Maestro 768 channel amplifier with the AxIS adaptive spike detector. The pairwise correlations are averaged across active electrodes to report a well-mean value. To collapse across multiple recordings made on days post-plating 5, 7, 9 and 12, the trapezoidal area-under-the-curve of the component is calculated.Data from the assay component CCTE_Shafer_MEA_dev_correlation_coefficient_mean was analyzed into 1 assay endpoint. This assay endpoint, CCTE_Shafer_MEA_dev_correlation_coefficient_mean, was analyzed in the negative analysis fitting direction relative to DMSO as the negative control and baseline of activity. Using a type of functional reporter, gain or loss-of-signal activity can be used to understand electrical activity.
# On the day prior to culture, each well was coated thoroughly with 150 uL of 0.05% polyethyleneimine (PEI, Sigma Cat P3143) in 50 mM HEPES (Sigma Cat H7523) at a pH of 8. The plate was incubated at 37C for one hour. PEI was rinsed out with 500 uL of sterile water three times. Plates were stored at 4C until the day of culture. This culture was plated at a seeding density of 1.5 x 10^5 cells/well on a 48-well MEA plate, prepared as described above. Cells were administered via a 25 uL media/laminin ([…]; Sigma Cat L2020-1MG) drop directly onto the microelectrode array, as adding the cells with the laminin results in better attachment than pre-coating with laminin. After 2 hours, an additional 475 uL of cortical media was added and the cells returned to the incubator. Exposure starts at day 0 of plating and is continued over twelve days of network development until the experiment is terminated. Cells are fed with fresh medium on DIV 5 and 9, following the recordings on those days. The entire volume of media in the well is exchanged and any vehicle or compound treatment is renewed. Complete details are found in OP-NHEERL/ISTD/SBB/TJS/2015-03-r0 (available on request, email shafer.tim@epa.gov). Measurement of the electrical activity is non-invasive, and recordings can be made from the same plate over multiple different days of the culture. In cortical neurons, this allows for the measurement of extracellular action potentials over the period during which networks form in the MEA plate.
Compound,outcome,AC50
O=S(=O)(O)CCC(F)(F)C(F)(F)C(F)(F)C(F)(F)F,inactive,
OCC(O)CC(F)(F)C(F)(F)C(F)(F)C(F)(F)F (centres undefined),inactive,
OCC(F)(F)C(F)(F)C(F)(F)C(F)(F)C(F)(F)C(F)(F)C(F)(F)C(F)(F)CO,,24.1 µM (active)
C=CC(=O)OCC(F)(F)C(F)(F)C(F)(F)COC(=O)C=C,,8.13 µM (active)
CNS(=O)(=O)C(F)(F)C(F)(F)C(F)(F)C(F)(F)C(F)(F)C(F)(F)C(F)(F)C(F)(F)F,inactive,
CO[Si](C)(CCC(F)(F)C(F)(F)C(F)(F)C(F)(F)C(F)(F)C(F)(F)F)OC,inactive,
O=S(=O)(O)CCC(F)(F)C(F)(F)C(F)(F)C(F)(F)C(F)(F)C(F)(F)C(F)(F)C(F)(F)F,inactive,
NC(=O)C(F)(F)C(F)(F)C(F)(F)C(F)F,inactive,
FC(F)(F)C(F)(F)C(F)(F)C(F)(F)C(F)(F)C(F)(F)C(F)(F)CCI,inactive,
O=C(O)C(F)(F)C(F)(F)C(F)(F)OC(F)(F)F,inactive,
C=CC(=O)OCCC(F)(F)C(F)(F)C(F)(F)C(F)(F)F,,15 µM (active)
NC(=O)C(F)(F)C(F)(F)C(F)(F)C(F)(F)C(N)=O,inactive,
NC(=O)C(F)(F)C(F)(F)C(F)(F)F,inactive,
OCC(F)(F)C(F)(F)C(F)(F)CO,inactive,
CCN(CCO)S(=O)(=O)C(F)(F)C(F)(F)C(F)(F)C(F)(F)C(F)(F)C(F)(F)C(F)(F)C(F)(F)F,inactive,
OCCCCC(F)(F)C(F)(F)C(F)(F)C(F)(F)F,inactive,
OCC(F)(F)C(F)(F)C(F)(F)C(F)(F)C(F)(F)C(F)(F)CO,inactive,
NC(O)(C(F)(F)F)C(F)(F)F,inactive,
OC(O)C(F)(F)C(F)(F)F,inactive,
